Source: PubChem (National Center for Advancing Translational Sciences (NCATS))
p53 reactivation: qHTS assay for re-activators of p53 using a Luc reporter; H1299 p53-A138V BP100-luciferase reporter, luminescence, 24 h; Potency, µM (titrated, usually from 92.2 µM), without a hit: top-dose activity change, positive = activation, usual class: activators; hit rate 0.063% among 320,000; AID 504706, 2011; also: potency is read from the fitted curve at half-maximal effect; % of control where 0% means no effect; nearly all actives have a fitted effect of over 45% in size
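H1299 (p53-null), stable ts p53-A138V + BP100-Luc; 1000 cells/well, Opti-MEM/10% FBS; cpd 4 pt, 1:5; 24 h, 37 deg C, 5% CO2; detection reagent 10 min RT; luminescence.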
Six1-Eya2 blk: qHTS Assay for Inhibitors of the Six1/Eya2 Interaction. hit rate 0.56% among 360,000. Homeobox protein SIX1 (Homo sapiens) + Protein phosphatase EYA2 (Homo sapiens), …. AlphaScreen GST-Six1/His-Eya2 binding, biochemical; active compounds read low. activity change, % (concentration not given with the values); in the data active = activity change below about -65%; inconclusive = mostly about -30% to -63%; also: % is scaled to controls: 0 for no effect and ±100 for the full control effect
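Six1/Eya2 binding was read as AlphaScreen signal after compounds were pinned into GST-Six1 plus His-tagged Eya2 (5X stock 250/500 nM) in pH 8.0 Tris/NaCl/TCEP buffer, beads added, then incubated 1 h, 37 C, dark.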
CtBP-E1A blk: qHTS Assay for Inhibitors of the CtBP/E1A Interaction | AID 651724, 2012 | AlphaScreen GST-E1A/His-CtBP binding, 1536-well; active compounds read low | hit rate 0.49% among 340,000 | CtBP / adenovirus E1A interaction (AlphaScreen) | activity change, % (test concentration not listed); in the data active = activity change below about -65%; inconclusive = mostly about -30% to -63%; also: % is scaled to controls: 0 for no effect and ±100 for the full control effect
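In 5 uL wells, 23 nL compound meets equimolar GST-E1A and His-CtBP (5X stock 125 nM each) for 2 h, 37 °C. Beads (5X, 50 ug/mL) then 1 h, 37 °C, dark.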
Gal4-VP16 FLuc: VP16 counterscreen qHTS for inhibitors of ROR gamma transcriptional activity; Drosophila S2 Gal4-VP16 UAS-luciferase, luminescence, 20 h; Potency, µM (series often up to 53.6 µM), inactives show at the highest dose activity, negative = inhibition, usual class: inhibitors; hit rate 3.5% among 310,000; AID 2546, 2010;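 also: Gal4-VP16 expression switched on by copper sulfate through the metallothionein promoter; potency is read from the fitted curve at half-maximal effect; % is scaled to controls: 0 for no effect and ±100 for the full control effect; nearly all actives have a fitted effect of over 50% in size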
RORg inh: qHTS for inhibitors of ROR gamma transcriptional activity; hit rate 5.4% among 310,000; Nuclear receptor ROR-gamma (Mus musculus), P51450; Drosophila S2 Gal4-RORgamma UAS-luciferase reporter, 20 h; Potency, µM (series often up to 53.6 µM), inactives show at the highest dose activity change, negative = inhibition, actives largely listed as inhibitors; AID 2551, 2010; also: potency is read from the fitted curve at half-maximal effect; % is scaled to controls: 0 for no effect and ±100 for the full control effect; nearly all actives have a fitted effect of over 60% in size
Target sequence (P51450 whole entry, looked up, the tested form may be a part): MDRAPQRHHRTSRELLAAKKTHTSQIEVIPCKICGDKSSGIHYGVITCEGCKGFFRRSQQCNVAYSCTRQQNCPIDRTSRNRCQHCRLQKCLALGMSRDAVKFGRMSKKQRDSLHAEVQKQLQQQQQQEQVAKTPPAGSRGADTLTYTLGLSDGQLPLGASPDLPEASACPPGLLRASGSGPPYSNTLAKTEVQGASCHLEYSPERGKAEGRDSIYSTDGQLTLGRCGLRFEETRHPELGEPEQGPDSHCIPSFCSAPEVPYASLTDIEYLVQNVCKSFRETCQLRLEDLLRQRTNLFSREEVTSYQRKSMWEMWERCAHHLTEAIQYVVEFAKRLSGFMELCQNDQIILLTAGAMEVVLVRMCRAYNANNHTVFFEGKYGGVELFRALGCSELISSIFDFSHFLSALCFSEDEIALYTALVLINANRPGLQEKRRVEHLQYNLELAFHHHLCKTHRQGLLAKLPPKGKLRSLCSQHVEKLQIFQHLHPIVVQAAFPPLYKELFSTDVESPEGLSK
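Drosophila S2 cells stably expressing Gal4-DBD/mouse RORγ fusion under metallothionein promoter plus UAS-luciferase; compound 1 h, then 700 uM CuSO4 induction for 20 h at ambient temperature; inhibition read as reduced luminescence.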
Starred values were filed as active, the others as inactive; ? = inconclusive; / = no result shown; [ ] = another dose, or the depositor's remark. Shown are actives, neighbours in structure and some others; about 5.4% of the full set was active somewhere. Unless noted, calls follow the shape of the dose curve; as a rule, active = well fitted curve in the direction sought with a large enough effect; inconclusive = small, poorly fitted or top-dose-only effect, or another doubt; inactive = no such curve, though single readings can be large; an effect the other way counts as inactive or inconclusive.

SMILES	p53 reactivation	Six1-Eya2 blk	CtBP-E1A blk	Gal4-VP16 FLuc	RORg inh
COc1cccc([C@@H]2Oc3ccc(OC)cc3/C(=N/O[C@@H](C)c3cn([C@H]4COC[C@H]4O)nn3)[C@@H]2O)c1	/	/	/	3.7%[10 µM]	5.9%[10 µM]
CCOC(=O)C1CCCN(C/C(O)=C(\C#N)c2nc(-c3ccc(Cl)cc3)cs2)C1 (stereo unspecified)	-1.4%	-8.4	-8.4	?	22.4µM*
CC(C)(C)c1ccc(C(=O)NNC(=O)CNC(=O)c2cccs2)cc1	10.5%	7.1	1.6	/	/
Cn1c(=O)oc2cc(S(=O)(=O)NC3CCCc4ccccc43)ccc21 (stereo unspecified)	-1.3%	-0.4	0.5	-14.9%	-11.7%
COc1cc(/C=C2\SC(=S)N(CC(=O)Nc3ccccn3)C2=O)cc(OC)c1OC	4.6%	-16.9	-26.1	-5.7%	-5.0%
Cn1c(=O)c2c(nc(NCc3ccc4c(c3)OCO4)n2Cc2ccccc2F)n(C)c1=O	-0.7%	-12.7	-8.6	17.8µM*	1.0%
O=C(NC(NC(=S)Nc1ccccc1)C(Cl)(Cl)Cl)c1cccc(Cl)c1 (stereo unspecified)	-2.9%	-4.8	5.0	?	11.2µM*
C/C(=N\NC(=S)Nc1cccc(C)c1)c1ccccc1	12.7%	?	?	7.94µM*	1.12µM*
O=c1c2ccccc2nnn1CSc1nc2ccccc2c(=O)n1Cc1ccco1	-2.0%	1.4	1.2	?	2.51µM*
Clc1ccc(CN2C3=NCCN3c3ccccc32)cc1Cl	1.9%	-0.8	-0.6	-15.9%	17.8µM*
Cc1cc(=O)cc(C)n1-c1ccccc1N	/	-0.1	/	-2.2%	-10.5%
CC(C1CC2CCC1C2)n1c(-c2ccco2)n[nH]c1=S (stereo unspecified)	-1.0%	-4.4	-21.0	6.31µM*	1.26µM*
Cc1ccc(NC(=S)NCc2ccc3c(c2)OCO3)c(C)c1	0.5%	-8.0	-5.0	-3.2%[0.365 µM]	?
CCCCN(C)S(=O)(=O)c1ccc(C(=O)Nc2nnc(CSC)o2)cc1	9.9%	-10.5	-9.5	1.12µM*	0.794µM*
O=C(CCC(=O)c1cccs1)c1cccs1	?	4.6	5.5	-29.7%	?
Clc1nc(-c2ccccn2)nc2scc(-c3ccccc3)c12	11.2µM*	-72.9*	-8.8	-3.5%	4.9%[10 µM]
CCOC(CCNC(=O)c1cn(CC(C)C)c(=O)c2c1c1ccccc1n2C)OCC	-1.0%	4.2	6.7	5.6%	-0.5%
CCOc1cc(C(=O)Nc2cc(C)on2)cc(OCC)c1OCC	-13.1%	5.2	-3.9	0.8%	2.24µM*
O=C(COC(=O)CNS(=O)(=O)c1cc(C(F)(F)F)ccc1Cl)NC1CC1	-1.9%	8.9	/	/	/
CCN(Cc1ccccc1)Cc1c(C)[nH]c2c(C)c(C)ccc2c1=O	2.1%	8.2	-2.2	-1.1%	-0.7%
Cc1ccnc(Nc2nc(-c3c(C)nc4sccn34)cs2)c1	6.6%	-68.1*	-78.3*	?	-82.4%
CC(=O)c1cccc(NC(=S)Nc2cccc3ccccc23)c1	?	-8.4	-6.0	11.2µM*	12.6µM*
O=C(NCCCNC(=O)c1cnccn1)c1ccc(Cl)cc1	3.1%	1.2	-8.8	14.8%	-4.4%
Cc1cccc(NC(=O)CSCC(=O)NCc2ccco2)c1	/	-2.2	-1.8	/	/
C/C(=N\NC(=O)Cc1ccccc1)c1ccc(Cl)s1	12.2%	1.9	-1.9	2.2%	2.3%
SMILES	p53 reactivation	Six1-Eya2 blk	CtBP-E1A blk	Gal4-VP16 FLuc	RORg inh
COc1ccc(C2=Nn3c(C)nnc3SC2)cc1	3.8%	-3.1	/	3.7%	-20.5%
COC(=O)c1ccc(NC(=O)CCS(=O)(=O)c2ccc(C)cc2)cc1	-1.1%	-0.5	/	?	3.4%
CO/N=C\c1ccc(C(=O)N2[C@H](c3ccc(C)cc3)[C@@H](C)CC[C@H]2C(=O)OC)cc1	/	/	/	2.3%[10 µM]	-1.1%[10 µM]
CCCn1c(=O)c(C(=O)NCc2ccc3c(c2)OCO3)c(O)c2ccccc21	/	6.5	/	?	12.6µM*
CCCCc1ccc(/C=C2\C(=O)c3ccccc3C(O)=C2C(=O)OCC)cc1	-24.5%	/	/	7.4%[0.365 µM]	10µM*
O=C(Nc1nc(-c2ccccn2)cs1)c1cc2ccccc2o1	?	-77.4*	-68.3*	11.2µM*	1.58µM*
O=C(N/N=C/c1ccccn1)c1cc([N+](=O)[O-])cc([N+](=O)[O-])c1	?	?	/	4.47µM*	3.55µM*
Cc1cccc(N=Nc2c(C)c(C#N)c(O)[nH]c2=O)c1	6.6%	7.2	1.9	-6.3%	18.6%
O=C(N/N=C/c1cc(Br)ccc1O)C(=O)Nc1ccccc1OC(F)(F)C(F)F	17.1%	-2.7	-14.5	2.82µM*	0.794µM*
Cc1ccc(C(C)C)c(OCc2ccc(C(=O)N/N=C/c3cccc(O)c3O)cc2)c1	-7.2%	-22.2	-21.8	2.51µM*	1µM*
CCOC(=O)c1sc(NC(=S)NC(=O)CC(C)C)cc1C	?	-8.6	-3.5	?	5.62µM*
CCOC(=O)NC(=S)Nc1cccc(NC(=S)NC(=O)OCC)c1	0.3%	-6.3	5.1	?	7.08µM*
CCOc1ccccc1-c1ccc(C(=O)O)o1	/	/	/	-3.2%[96.6 µM]	-42.9%[96.6 µM]
CCN(CC)c1ccc(/C=N/NC(=S)NCc2ccco2)cc1	9.1%	-28.6	?	3.16µM*	1.78µM*
CC(C)CC(=O)/C(=C/c1ccc(N(C)C)cc1)n1cncn1	8.7%	7.3	4.9	8.4%	27.7%
COc1cc(NC(=S)NCCCN2CCOCC2)c(OC)cc1NC(=O)c1ccco1	-1.5%	0.2	-8.2	-10.4%	-1.0%
Cc1ccc(S(=O)(=O)/C=C/C#N)cc1	/	/	/	0.562µM*	1.12µM*
CCc1nnc2c(NCCc3ccccc3)nc3ccccc3n12	-3.6%	-5.5	/	2.7%	22.8%
CCN(C(=O)COC(=O)/C=C/c1ccco1)c1c(N)n(Cc2ccccc2)c(=O)[nH]c1=O	0.4%	2.6	-19.6	/	/
Cn1c(SCc2ccccc2C#N)nc2ccccc2c1=O	1.8%	-0.4	1.5	-11.7%	6.3%
O=C(Cc1ccccc1)Nc1nnc(-c2ccccc2)o1	3.2%	?	-3.1	3.55µM*	1.12µM*
CCCOP(=O)(c1ccc(N(C)C)cc1)C(O)c1ccc(Br)cc1 (stereo unspecified)	-6.4%	-6.8	-4.3	-13.8%	22.7%
Cc1cc(C)cc(NC(=O)c2cc(S(=O)(=O)NCc3ccco3)ccc2F)c1	-10.4%	-9.9	-7.4	10µM*	-18.5%
O=C(NC(=S)NCC1CCCO1)c1cccc([N+](=O)[O-])c1 (stereo unspecified)	2.2%	-0.8	2.3	?	?
CC1=NN(Cc2c(C)nn(Cc3ccccc3)c2C)C(C)(C)C1	-2.7%	-6.0	1.0	9.1%	12.6µM*
COc1ccc(/C=c2\s/c(=C/C(=O)c3ccc(C)cc3)[nH]c2=O)cc1OC	2.4%	1.9	17.1	?	12.6µM*
